Measured values reported in PubChem BioAssay (NCI).
Values joined by “and” are separate entries in the source; they are usually repeats but may differ in a detail not shown here. Equal entries are not always repeated. About 79,000 compounds went through this panel and 15% of them were active in at least one assay; those are over-represented in the sample as a whole. Where a structure was tested more than once in an assay, its records may differ in their call. Active and inactive are the calls of the source. Cut-off read from the data, not from the text of the source: active = growth inhibition above about 70%; inactive = the rest.

Columns and labels:
[1] = NCI Yeast Anticancer Drug Screen. Data for the rad52 strain (AID 147);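 note: 0% = growth of vehicle-treated control cultures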; conditions: S. cerevisiae rad52 mutant growth inhibition, stronger effect = higher value
In short: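 Compounds are applied to a genetically defined yeast strain lacking normal DNA damage repair, and inhibition of growth is expressed relative to cultures given vehicle only.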

[2] = NCI Yeast Anticancer Drug Screen. Data for the wt1 strain (AID 149);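 note: 0% = growth of vehicle-treated wt1 cultures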; conditions: S. cerevisiae wt1 strain (SPY 50644) growth inhibition, stronger effect = higher value
In short: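 wt1 strain grown with compound or vehicle; inhibition taken from the growth difference.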

[3] = NCI Yeast Anticancer Drug Screen. Data for the rad50EPP+ strain (AID 151);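 note: 0% = growth of vehicle-treated control cultures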; conditions: S. cerevisiae rad50 mutant strain, stronger effect = higher value
In short: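 Compounds were applied to the rad50EPP+ yeast strain, which bears a defined DNA repair alteration, and growth inhibition was determined relative to vehicle-treated cultures.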

[4] = NCI Yeast Anticancer Drug Screen. Data for the mgt1 strain (AID 153); conditions: S. cerevisiae mgt1 mutant growth inhibition, stronger effect = higher value
In short: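 Strain: mgt1 yeast, one of a set carrying defined DNA damage repair or cell cycle control alterations. Compound-treated growth compared with vehicle.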

[5] = NCI Yeast Anticancer Drug Screen. Data for the mec2-1 strain (AID 157); conditions: S. cerevisiae mec2-1 strain, stronger effect = higher value
In short: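 Strain: mec2-1 (DNA repair/cell cycle alteration). Compound exposure, then growth measured; inhibition expressed relative to vehicle.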

[6] = NCI Yeast Anticancer Drug Screen. Data for the rad14 strain (AID 159);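 note: 0% = growth of vehicle-treated control cultures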; conditions: S. cerevisiae rad14 strain growth inhibition, stronger effect = higher value
In short: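 DNA repair-defective yeast, compound-exposed; % growth inhibition derived by comparison with vehicle-treated controls.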

[7] = NCI Yeast Anticancer Drug Screen. Data for the sgs1 mgt1 strain (AID 161);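 note: 0% = growth of cultures given vehicle only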; conditions: S. cerevisiae sgs1 mgt1 strain, stronger effect = higher value
In short: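 Mutant yeast exposed to compound; growth scored against vehicle-only wells.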

[8] = NCI Yeast Anticancer Drug Screen. Data for the CLN2oe strain (AID 163);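 note: 0% = growth of vehicle-only control cultures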; conditions: S. cerevisiae CLN2oe strain, stronger effect = higher value
In short: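 Growth of a genetically modified yeast strain is measured after compound exposure and compared with cultures given vehicle alone.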

[9] = NCI Yeast Anticancer Drug Screen. Data for the cln2 rad14 strain (AID 165);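 note: 0% = growth equal to vehicle treated cultures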; conditions: S. cerevisiae cln2 rad14 strain, stronger effect = higher value
In short: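 Compounds are applied to the cln2 rad14 yeast strain, and growth is then compared with that of vehicle-treated cultures to give inhibition.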

[10] = NCI Yeast Anticancer Drug Screen. Data for the bub3 strain (AID 167); conditions: S. cerevisiae bub3 mutant strain, stronger effect = higher value
In short: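 In this screen, a yeast mutant lacking normal mitotic checkpoint function is challenged with compound. Relative growth versus vehicle gives the inhibition value.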

[11] = NCI Yeast Anticancer Drug Screen. Data for the wt2 strain (AID 169);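 note: 0% = growth of vehicle-treated yeast cultures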; conditions: S. cerevisiae wt2 strain growth inhibition, stronger effect = higher value
In short: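 This strain belongs to a panel of yeast strains with defined genetic alterations in DNA damage repair or cell cycle control. Compounds are applied, and growth inhibition is measured against vehicle-treated cultures.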

[12] = NCI Yeast Anticancer Drug Screen. Data for the mlh1 strain (AID 171);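 note: 0% = growth of vehicle-treated control cultures of the same strain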; conditions: S. cerevisiae mlh1 strain growth inhibition, stronger effect = higher value
In short: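 Growth of the mutant yeast strain after compound exposure, expressed as inhibition relative to vehicle-only controls.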

[13] = NCI Yeast Anticancer Drug Screen. Data for the sgs1 strain (AID 173);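 note: 0% = growth of vehicle-only control cultures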; conditions: S. cerevisiae sgs1 mutant, stronger effect = higher value
In short: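 Growth of a yeast strain bearing a defined genetic alteration is measured after compound treatment. Inhibition is expressed relative to vehicle-only controls.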

[14] = NCI Yeast Anticancer Drug Screen. Data for the mlh1 rad18 strain (AID 175); conditions: S. cerevisiae mlh1 rad18 strain growth inhibition, stronger effect = higher value
In short: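 Read-out is yeast growth inhibition, calculated against vehicle-only controls. The compound was applied to a strain engineered with DNA damage repair alterations.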

[15] = NCI Yeast Anticancer Drug Screen. Data for the rad18 strain (AID 177); conditions: S. cerevisiae rad18 mutant growth inhibition, stronger effect = higher value
In short: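 Growth of the mutant yeast strain after compound exposure, normalised to vehicle-only cultures.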

[16] = at 5.0 µM (retest, dose inferred, filed as 0.5)
[17] = at 50.0 µM (retest, dose inferred, filed as 5.0)

Measured: growth inhibition

Cc1nc2ccccc2nc1NNc1ccccc1
active: [3]; at 100.0 µM 84% | [9]; [16] 79% | [10]; at 50.0 µM 74%
inactive: [1]; at 1.2 µM -5% | [1]; at 3.7 µM -8% | [1]; at 11.0 µM -4% | [1]; at 33.0 µM 4% | [1]; at 100.0 µM 24% | [2]; at 1.2 µM 4% | [2]; at 3.7 µM 9% | [2]; at 11.0 µM 14% | [2]; at 33.0 µM 17% | [2]; at 100.0 µM 20% | [3]; at 1.2 µM -9% | [3]; at 3.7 µM -5% | [3]; at 11.0 µM 22% | [3]; at 33.0 µM 65% | [4]; at 1.2 µM 4% | [4]; at 3.7 µM 3% | [4]; at 11.0 µM 3% | [4]; at 33.0 µM -13% | [4]; at 100.0 µM 26% | [5]; at 1.2 µM -2% | [5]; at 3.7 µM 0% | [5]; [16] -7% | [5]; at 11.0 µM 9% | [5]; at 33.0 µM 11% | [5]; [17] 39% | [5]; at 50.0 µM 41.6% | [5]; at 100.0 µM 22% | [6]; at 1.2 µM -3% | [6]; at 3.7 µM -7% | [6]; at 11.0 µM 0% | [6]; at 33.0 µM 7% | [6]; at 100.0 µM 38% | [7]; [16] 13% | [7]; [17] 32% | [7]; at 50.0 µM 36% | [8]; at 1.2 µM -7% | [8]; at 3.7 µM -2% | [8]; at 11.0 µM 10% | [8]; at 33.0 µM 18% | [8]; at 100.0 µM 18% | [9]; [17] 48% | [9]; at 50.0 µM -11.8% | [10]; at 1.2 µM 6% | [10]; at 3.7 µM 9% | [10]; [16] 38% | [10]; at 11.0 µM 28% | [10]; at 33.0 µM 51% | [10]; [17] 44% | [10]; at 100.0 µM 63% | [11]; at 1.2 µM 3% | [11]; at 3.7 µM 5% | [11]; at 11.0 µM 14% | [11]; at 33.0 µM 23% | [11]; at 100.0 µM 22% | [12]; at 1.2 µM 1% | [12]; at 3.7 µM -4% | [12]; at 11.0 µM 7% | [12]; at 33.0 µM 30% | [12]; at 100.0 µM 41% | [13]; at 1.2 µM 1% | [13]; at 3.7 µM 1% | [13]; at 11.0 µM 8% | [13]; at 33.0 µM 16% | [13]; at 100.0 µM 24% | [14]; [16] -8% | [14]; [17] 28% | [14]; at 50.0 µM 56.6% | [15]; at 1.2 µM -3% | [15]; at 3.7 µM -2% | [15]; at 11.0 µM -5% | [15]; at 33.0 µM 30% | [15]; at 100.0 µM 58%

COc1ccc2[nH]cc([C@@H]3C4CCC(C4)[C@H]3NCc3cccc(CN[C@H]4C5CCC(C5)[C@@H]4c4c[nH]c5ccc(OC)cc45)c3)c2c1
98.8% (active) and 35.2% (inactive): [10]; at 50.0 µM
inactive: [1]; at 1.2 µM -28% | [1]; at 3.7 µM -23% | [1]; at 11.0 µM -20% | [1]; at 33.0 µM 22% | [2]; at 1.2 µM -33% | [2]; at 3.7 µM -43% | [2]; at 11.0 µM -41% | [2]; at 33.0 µM -8% | [3]; at 1.2 µM -19% | [3]; at 3.7 µM -14% | [3]; at 11.0 µM -7% | [3]; at 33.0 µM -23% | [3]; at 100.0 µM 63% | [4]; at 1.2 µM -36% | [4]; at 3.7 µM -47% | [4]; at 11.0 µM -38% | [4]; at 33.0 µM 42% | [5]; at 1.2 µM -61% | [5]; at 3.7 µM -59% | [5]; [16] -2% | [5]; at 11.0 µM -54% | [5]; at 33.0 µM 26% | [6]; at 1.2 µM -30% | [6]; at 3.7 µM -23% | [6]; at 11.0 µM 0% | [7]; [16] -7% | [8]; at 1.2 µM 36% | [8]; at 3.7 µM 33% | [8]; at 11.0 µM 31% | [8]; at 33.0 µM 63% | [9]; [16] 27% | [10]; at 1.2 µM -25% | [10]; at 3.7 µM -32% | [10]; [16] 7% | [10]; at 11.0 µM -18% | [10]; at 33.0 µM 56% | [11]; at 1.2 µM -41% | [11]; at 3.7 µM -42% | [11]; at 11.0 µM -46% | [11]; at 33.0 µM 20% | [12]; at 1.2 µM -68% | [12]; at 3.7 µM -64% | [12]; at 11.0 µM -60% | [12]; at 33.0 µM 61% | [13]; at 1.2 µM -38% | [13]; at 3.7 µM -37% | [13]; at 11.0 µM -45% | [13]; at 33.0 µM -5% | [14]; [16] 2% | [14]; at 50.0 µM 38.5% | [15]; at 1.2 µM -19% | [15]; at 3.7 µM -10% | [15]; at 11.0 µM -31% | [15]; at 33.0 µM 58%
active: [1]; at 100.0 µM 98% | [2]; at 100.0 µM 93% | [4]; at 100.0 µM 98% | [5]; [17] 99% | [5]; at 100.0 µM 97% | [6]; at 33.0 µM 89% | [6]; at 100.0 µM 98% | [7]; [17] 88% | [8]; at 100.0 µM 92% | [9]; [17] 99% | [9]; at 50.0 µM 99.2% and 77.3% | [10]; [17] 98% | [10]; at 100.0 µM 98% | [11]; at 100.0 µM 99% | [12]; at 100.0 µM 97% | [13]; at 100.0 µM 97% | [14]; [17] 99% | [15]; at 100.0 µM 98%
99.4% (active) and 61% (inactive): [7]; at 50.0 µM
99.2% (active) and 10.9% (inactive): [5]; at 50.0 µM
